This is a sample that favours compounds with a hit; in the whole collection about 2.9% have one here.
GLP-1R inv ag = qHTS of GLP-1 Receptor Inverse Agonists (Inhibition Mode); Glucagon-like peptide 1 receptor (Homo sapiens), P43220; HEK293 GLP-1R CRE-luciferase, luminescence, 24 h; GLP-1R form is constitutively active; Potency, µM (highest dose often 38.3 µM), for the others: at the top dose activity change, negative = inhibition, actives largely listed as inhibitors; hit rate 1.6% among 410,000; AID 624417, 2012; further: potency means the concentration at half of the fitted maximal effect; on the % scale 0 is the no-effect control and ±100 the full control effect; nearly all actives have a fitted effect of over 55% in size
Target sequence (P43220 whole entry, looked up): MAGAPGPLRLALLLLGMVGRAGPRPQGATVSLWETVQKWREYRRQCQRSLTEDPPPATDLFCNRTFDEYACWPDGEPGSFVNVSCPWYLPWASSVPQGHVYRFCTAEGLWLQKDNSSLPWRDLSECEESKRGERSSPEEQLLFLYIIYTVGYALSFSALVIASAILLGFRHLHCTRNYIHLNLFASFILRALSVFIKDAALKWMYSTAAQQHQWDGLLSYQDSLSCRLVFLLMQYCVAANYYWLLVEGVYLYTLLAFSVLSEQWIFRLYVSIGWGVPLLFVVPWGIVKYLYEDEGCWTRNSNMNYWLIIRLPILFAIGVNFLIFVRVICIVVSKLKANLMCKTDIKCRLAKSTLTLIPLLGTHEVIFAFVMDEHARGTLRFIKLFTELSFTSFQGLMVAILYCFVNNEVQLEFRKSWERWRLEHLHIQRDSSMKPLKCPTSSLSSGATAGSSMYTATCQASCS
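GLP-1R inverse agonism mode: basal reporter luminescence in engineered HEK293 cells measured after one day of compound exposure at 37 deg C, with a 12 min room-temperature detection step.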
LDHA inh = qHTS assay for inhibitors of human lactate dehydrogenase | L-lactate dehydrogenase A chain (Homo sapiens), P00338 | purified LDHA, NADH/diaphorase-resazurin fluorescence; hits give low values | activity change, % (values are at about 110 or 230 µM) | hit rate 0.15% among 480,000 | AID 1347041, 2019; in the data active means activity change below about -30%; inconclusive means mostly about -25% to -30%;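 further: plate controls were DMSO wells for no effect and wells without enzyme for full effect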
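Remaining NADH was detected by diaphorase (0.133 mg/mL) converting 37 µM resazurin to fluorescent resorufin, read at 0 and 20 minutes. The preceding 5-minute room-temperature reaction used 2 nM LDHA, 0.2 mM sodium pyruvate and 0.06 mM NADH at pH 7.4.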
p53 reactivator = qHTS assay for re-activators of p53 using a Luc reporter; H1299 p53-A138V BP100-luciferase reporter, luminescence, 24 h; Potency, µM (doses to about 92.2 µM), for the others: at the top dose activity change, positive = activation, actives largely listed as activators; hit rate 0.063% among 320,000; further: potency means the concentration at half of the fitted maximal effect; % of control where 0% means no effect; nearly all actives have a fitted effect of over 45% in size
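p53-null H1299 cells stably carrying temperature-sensitive p53-A138V and a BP100-luciferase reporter were pinned with compounds (4-point, 1:5 series) and held 24 hrs at 37 deg C. Luminescence was read 10 min after detection reagent.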
GLP1R ag = qHTS of GLP-1 Receptor Agonists; hit rate 0.007% among 380,000; Potency, µM (highest dose often 45.6 µM), for the others: at the top dose activation, hits mostly activators; AID 624172, 2012; Glucagon-like peptide 1 receptor (Homo sapiens), P43220; HEK293 GLP-1R CRE-luciferase, luminescence, 4-6 h; cells express a hypersensitive GLP-1R form; further: potency means the concentration at half of the fitted maximal effect; % of control where 0% means no effect
GLP1R cytotox = qHTS of GLP-1 Receptor Inverse Agonists: Cytotox Screen; AID 624418, 2012; Potency, µM (titrated, usually from 38.3 µM), inactives show at the highest dose activity change, negative = inhibition, most hits filed as inhibitors; HEK293 cAMP-luciferase reporter cells, luminescence, 24 h; hit rate 0.13% among 410,000;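 further: loss of luciferase light is scored as toxicity; potency means the concentration at half of the fitted maximal effect; on the % scale 0 is the no-effect control and ±100 the full control effect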
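Compound-treated cells are incubated 24 hr at 37 deg C under 5% CO2 after a 12 hour attachment period, then luciferase detection reagent is added and luminescence is measured following 12 min at room temperature; lowered signal indicates toxicity.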
ClpP mod = qHTS Assay for Activators of ClpP | hit rate 1.9% among 340,000 | Potency, µM (series often up to 57.5 µM), inactives show top-dose activity change, negative = active | purified B. subtilis ClpP, FRET peptide cleavage, 20 min | ATP-dependent Clp protease proteolytic subunit (Bacillus subtilis (strain 168)), P80244; active means well fitted falling curve with a large enough effect; inconclusive means small, poorly fitted or top-dose-only effect; inactive means no such curve, though single readings can be large or run the other way; further: potency means the concentration at half of the fitted maximal effect; the source files actives as falling curves though it sought activators and does not explain the sign; nearly all actives have a fitted effect of over 65% in size
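Buffer: 100 mM Tris/HCl pH8, 100 mM KCl, 0.05% low protease BSA, 2.5% glycerol, 0.01% Tween-20. ClpP 10 microg/mL final; 20 min RT; delta FRET normalized to ADEP and DMSO controls.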
The depositor's hits bear a star; ? = inconclusive; nt = no result shown; [ ] = remark or other dose. Unless noted, the call rests on the fitted dose curve; in most records, active means well fitted curve in the direction sought with a large enough effect; inconclusive means small, poorly fitted or top-dose-only effect, or another doubt; inactive means no such curve, though single readings can be large; an effect the other way counts as inactive or inconclusive.

SMILES	GLP-1R inv ag	LDHA inh	p53 reactivator	GLP1R ag	GLP1R cytotox	ClpP mod
Cc1cccc(N2CCN(C(=O)C3CCCCC3)CC2)c1C	10µM*	5	-4%	-1%	6%	-7%
CNC(=S)N(CCc1cccc(C)c1)Cc1cc2cc(OC)c(OC)cc2[nH]c1=O	16%	-2	1%	?	?	?
O=C(O)/C=C/C(=O)NCc1ccccc1	3%	-2	6%	-7%	-3%[1.53 µM]	-7%
O=C(ONC1=NCCCCC1)c1cccc([N+](=O)[O-])c1	?	-8	1%	14%	11µM*	nt
Oc1ccc(-c2nc3ccc4ccccc4c3c3c2CCC3)cc1O	4µM*	7	?	-11%	?	-2%
Cc1ccc(C)c(NC(=S)Nc2cccc3cnccc23)c1	-14%	45	6%	4%	8%	nt
Cc1cccc(NC(=O)CSc2nc3ccc(NC(=O)CCc4ccccc4)cc3s2)c1	-15%	-9	nt	nt	-5%	-8%
COc1ccc(CN2CCN(Cc3ccc(C(F)(F)F)cc3)CC2)c(OC)c1	11µM*	-21	-2%	19%	-17%	-1%
Cc1ccccc1NC(=O)c1ccc(F)c(S(=O)(=O)N(C)C2CCCCC2)c1	10µM*	-2	nt	nt	-1%	-4%
Nc1c(C(=O)Nc2ccccc2Br)sc2nc(-c3cccs3)ccc12	?	-11	nt	nt	143%	32µM*
Cc1ccccc1OCC(=O)Nc1sc2c(c1C#N)CC(C)(C)NC2(C)C	?	-2	2%	18%	4%	nt
COC(=O)c1ccc(C(=O)OC)c(NC(=O)CS(=O)(=O)Cc2ccccc2)c1	0%	-2	-2%	-8%	-2%	-19%
CC(C)C(=O)Nc1nnc(S(=O)(=O)N2CCCCCC2)s1	-5%	-5	7%	1%	11%	-1%
CCN1C/C(=C\c2cccc([N+](=O)[O-])c2)C(=O)/C(=C/c2cccc([N+](=O)[O-])c2)C1	?	1	-24%	-17%	5µM*	-1%
Cc1ccc(S(=O)(=O)N2[C@@H](c3ccc(C(C)C)cc3)C(C(=O)O)=C[C@H]2C(C)(C)C)cc1	10µM*	-1	8%	1%	-16%	0%
O=C(CN1CCN(Cc2ccc3c(c2)OCO3)CC1)N1CCc2[nH]c3ccc(F)cc3c2C1	8.9µM*	-5	-8%	-5%	-18%	-1%
Cn1c(CCNC(=O)c2ccccc2Cl)n[nH]c1=S	7%	-8	-1%	1%	15%	-1%
CC1(Cc2cc(Cl)ccc2C(F)(F)F)C(=O)Nc2ccc(-c3ccc(F)c(Cl)c3)cc21 (centres undefined)	?	-3	nt	-26%	11µM*	-4%
CN1CCN(c2nc(-c3cccnc3)nc3scc(-c4ccccc4)c23)CC1	?	1	10%	6%	?	nt
N/C(=N\OCc1ccc([N+](=O)[O-])cc1)c1ccccn1	1.3µM*	-10	-8%	-3%	-3%	nt
COc1ccc(CCN2C(=O)CC(N3CCN(S(=O)(=O)c4ccccc4)CC3)C2=O)cc1OC (centres undefined)	11%	2	0%	-3%	2%	-1%
CC(C)=CC(=O)NCCc1cccs1	nt	-3	nt	nt	nt	nt
O=[N+]([O-])c1ccc(CN2CCN(c3ncccn3)CC2)cc1	-9%	-17	10%	-1%	-4%	-4%
CCOC(=O)C1CCN(C(=O)CCNS(=O)(=O)c2ccc(C)cc2)CC1	3%	-1	-1%	-2%	-1%	1%

Screening data from PubChem.
